Screens deposited in PubChem BioAssay by National Center for Advancing Translational Sciences (NCATS).
Most compounds without a hit are left out; they make up all but 21% or so of the library.
CHX counter – counter-screen for Shiga toxin inhibitors: cycloheximide protein synthesis inhibition; cell reporter, cycloheximide protein synthesis inhibition counterscreen; max response, %; 12% of 300,000 active; in the data active = max response mostly above about 13%, no sharp cut-off; inactive = mostly below about 14%; note: read at 38.3 µM for the half of the compounds with a filed dose; 0% is about no effect
Pf growth 96h – P. falciparum growth inhibition at 96 hour, primary screen for plastid delayed-death inhibitors; P. falciparum luciferase reporter growth, 96 h; Potency, µM (highest dose often 28.7 µM), for inactives: at the top dose activity change, negative = inhibition, hits mostly inhibitors; 6.9% of 320,000 active; AID 504834; note: potency is the fitted concentration of half-maximal effect; % is set by controls: 0 for no effect and ±100 for the full control effect
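P. falciparum expressing integrated firefly luciferase grown in erythrocytes (2% hematocrit, 0.05% parasitemia final) with compounds for 96 hours at 37 C, 5% CO2. Growth inhibition read as loss of luminescence after adding luciferase detection reagent.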
NS1 function inh – influenza NS1 inhibition | Potency, µM (series often up to 46.1 µM), without a hit: top-dose activity, positive = more growth | 0.4% of 270,000 active | AID 2326; calls by dose curve; note: potency is the fitted concentration of half-maximal effect; actives are rising curves; nearly all actives have a fitted effect of over 50% in size
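A cell-based growth assay was used: compounds that relieve NS1-induced slow growth of budding yeast raise OD600. Assay medium was yeast nitrogen base with ammonium sulphate and -URA supplement, pH 6.0, with 2% galactose.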
Pf growth 48h – inhibits P. falciparum growth in the first generation, 48 h | P. falciparum luciferase growth in erythrocytes, 48 h | Potency, µM (titrated, usually from 28.7 µM), without a hit: top-dose activity change, negative = inhibition, most hits filed as inhibitors | 5.9% of 310,000 active; note: potency is the fitted concentration of half-maximal effect; % is set by controls: 0 for no effect and ±100 for the full control effect
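Firefly luciferase activity from engineered P. falciparum reports growth; inhibitors lower the luminescent signal. Cultures contained 2% hematocrit erythrocytes at 0.1% final parasitemia.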
Giardia FBPA inh-1 – inhibitors of Giardia lamblia fructose-1,6-bisphosphate aldolase | A8B2U2 | purified Giardia FBPA | 0.71% of 290,000 active | AID 2451 | Potency, µM (top dose mostly 59.6 µM), without a hit: top-dose activity, negative = inhibition, usual class: inhibitors; note: potency is the fitted concentration of half-maximal effect; % is set by controls: 0 for no effect and ±100 for the full control effect; nearly all actives have a fitted effect of over 55% in size
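40 nM FBPA preincubated 10 min at RT with compound (up to 57.5 uM final), then substrate plus GAPDH/TPI/NAD/arsenate coupling and diaphorase/resazurin added. Fluorescence read after 20 min at RT, 525/598 nm.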
Shiga inhibitor – blocks Shiga toxin action in Vero cells; Vero cells, Shiga toxin protein synthesis inhibition reporter; inhibition, % at 38.7 µM; 9.2% of 290,000 active; in the data active = inhibition mostly above about 28%, no sharp cut-off; inactive = mostly below about 43%; note: 0% is about no effect
Giardia growth – Giardia lamblia growth inhibition. Giardia lamblia trophozoite growth inhibition. Potency, µM (top dose mostly 57.5 µM), without a hit: top-dose activity change, negative = inhibition, most hits filed as inhibitors. shares compounds with Giardia FBPA inh-1. AID 2785. 5% of 1,500 active;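 note: potency is the fitted concentration of half-maximal effect; trophozoites exposed to compound for 48 h at 37 °C; % is set by controls: 0 for no effect and ±100 for the full control effect; nearly all actives have a fitted effect of over 70% in size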
Mammalian tox – mammalian cytotoxicity of Giardia aldolase inhibitor hits. AID 2786. Potency, µM (titrated, usually from 57.5 µM), inactives show at the highest dose viability change, negative = toxicity, hits mostly inhibitors. shares compounds with Giardia FBPA inh-1. 4% of 1,500 active. mammalian cell viability counter-screen, qHTS;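 note: Chinese hamster ovary cells used as mammalian cytotoxicity surrogate; viability measured as cellular ATP by luminescence; potency is the fitted concentration of half-maximal effect; compound exposure lasted 48 h before reading; % is set by controls: 0 for no effect and ±100 for the full control effect; nearly all actives have a fitted effect of over 60% in size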
Giardia FBPA inh-2 – confirmation of Giardia fructose-bisphosphate aldolase inhibitors | purified Giardia aldolase enzyme activity, qHTS | Potency, µM (doses to about 57.5 µM), for inactives: at the top dose activity change, negative = inhibition, hits mostly inhibitors | AID 2787 | shares compounds with Giardia FBPA inh-1 | 5% of 1,500 active; note: potency is the fitted concentration of half-maximal effect; % is set by controls: 0 for no effect and ±100 for the full control effect; nearly all actives have a fitted effect of over 45% in size
Rabbit aldolase – blocks rabbit muscle aldolase in Giardia aldolase selectivity test | shares compounds with Giardia FBPA inh-1 | Rabbit muscle FBPA enzyme inhibition, selectivity counter-screen | Potency, µM (titrated, usually from 57.5 µM), for inactives: at the highest dose activity, negative = inhibition, most hits filed as inhibitors | 4% of 1,500 active; note: potency is the fitted concentration of half-maximal effect; % is set by controls: 0 for no effect and ±100 for the full control effect; nearly all actives have a fitted effect of over 60% in size
Target sequence (P00883 whole entry, looked up): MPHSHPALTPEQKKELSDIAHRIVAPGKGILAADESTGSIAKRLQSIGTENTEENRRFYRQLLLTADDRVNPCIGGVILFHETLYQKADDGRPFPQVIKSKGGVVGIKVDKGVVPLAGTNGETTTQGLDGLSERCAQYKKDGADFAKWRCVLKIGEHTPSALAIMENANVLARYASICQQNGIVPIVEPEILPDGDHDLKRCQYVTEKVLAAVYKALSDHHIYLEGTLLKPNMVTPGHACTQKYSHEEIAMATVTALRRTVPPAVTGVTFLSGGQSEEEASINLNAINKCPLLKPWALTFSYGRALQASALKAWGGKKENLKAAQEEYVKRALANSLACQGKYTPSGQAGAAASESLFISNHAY
GAPDH counter – GAPDH inhibition flagged for Giardia aldolase hits; shares compounds with Giardia FBPA inh-1; GAPDH coupling enzyme counterscreen, biochemical, qHTS; Potency, µM (top dose mostly 57.5 µM), without a hit: top-dose activity change, negative = inhibition, hits mostly inhibitors; 6% of 1,500 active; note: potency is the fitted concentration of half-maximal effect; % is set by controls: 0 for no effect and ±100 for the full control effect; nearly all actives have a fitted effect of over 55% in size
An asterisk follows results filed as active; [ ] = dose if it differs, or a comment. Unless noted, calls come from the whole dose curve; as a rule, active = well fitted curve in the direction sought with a large enough effect; inconclusive = small, poorly fitted or top-dose-only effect, or another doubt; inactive = no such curve, though single readings can be large; an effect the other way counts as inactive or inconclusive.

For CN1CCN(c2ncc3nc(-c4cccc(C#N)c4)c(=O)n(Cc4ccc(F)cc4)c3n2)CC1 the results were Giardia FBPA inh-1 -20%.
Cc1nc(SCC(=O)c2ccccc2)n[nH]1 was read as CHX counter 63, Pf growth 96h 31%, NS1 function inh -53%, Pf growth 48h 44%, Giardia FBPA inh-1 13µM*, Shiga inhibitor 15, Giardia growth 11%, Mammalian tox -11%, Giardia FBPA inh-2 5%, Rabbit aldolase 10% and GAPDH counter 3%.
`COc1ccc(CN2CCN(C(C)C(=O)N(C)Cc3cccc(F)c3)CC2)cc1OC` (stereo unspecified) gave CHX counter 3, Pf growth 96h inconclusive, NS1 function inh 4%, Pf growth 48h -11%, Giardia FBPA inh-1 16µM*, Shiga inhibitor -2, Giardia growth inconclusive, Mammalian tox 3%, Giardia FBPA inh-2 6%, Rabbit aldolase 6% and GAPDH counter 9%.
Screening CCCN(CCC)CCCNC(=O)c1cn(-c2ccc(OC)cc2)c(=O)c2ccccc12 returned CHX counter -3, Pf growth 96h -17%, NS1 function inh 0%, Pf growth 48h 17%, Giardia FBPA inh-1 6% and Shiga inhibitor -12.
For COc1ccc(CN2CCN(C(=O)c3cccc(OC)c3OC)CC2)cc1OC the results were CHX counter -2, Pf growth 96h -17%, Pf growth 48h 7%, Giardia FBPA inh-1 20µM*, Shiga inhibitor -9, Giardia growth 12%, Mammalian tox 1%, Giardia FBPA inh-2 8%, Rabbit aldolase 4% and GAPDH counter 8%.
`Cc1ccc(-c2nc(N)sc2-c2ccc(C)cc2)cc1` gave CHX counter -4, Pf growth 96h -15%, Pf growth 48h -6%, Giardia FBPA inh-1 -10% and Shiga inhibitor -18.
For COc1ccc(CCNCC(O)COc2c(C)cccc2C)cc1OC (stereo unspecified) the results were CHX counter -6, Pf growth 96h inconclusive, NS1 function inh 0%, Pf growth 48h 23%[0.00184 µM], Giardia FBPA inh-1 inconclusive and Shiga inhibitor -8.
O=C(CCN1CCN(CCO)CC1)N1c2ccccc2Sc2ccc(C(F)(F)F)cc21 was read as CHX counter -2, Pf growth 96h inconclusive, NS1 function inh -2%, Pf growth 48h inconclusive, Giardia FBPA inh-1 7.9µM*, Shiga inhibitor -9, Giardia growth -14%, Mammalian tox 2%, Giardia FBPA inh-2 -3%, Rabbit aldolase 0% and GAPDH counter 2%.
`Cc1c(OCC(=O)NCC(O)c2ccccc2)ccc2c3c(c(=O)oc12)CCCC3` (stereo unspecified) gave CHX counter -7, Pf growth 96h inconclusive, NS1 function inh 9%, Pf growth 48h 0%, Giardia FBPA inh-1 -4% and Shiga inhibitor -8.
For CN1CCc2cccc3c2C1Cc1ccc(O)c(O)c1-3 (stereo unspecified) the results were CHX counter -1, Pf growth 96h 10µM*, NS1 function inh inconclusive, Pf growth 48h inconclusive, Giardia FBPA inh-1 14µM*, Shiga inhibitor 1, Giardia growth 6%[10.4 µM], Mammalian tox -18%, Giardia FBPA inh-2 inconclusive, Rabbit aldolase inconclusive and GAPDH counter -10%.
